Calls of active or inactive are those of the source. How the source made its calls: active means hit-call score of the fitted dose curve at least 0.9, where 1 is the maximum; inactive means score below 0.9.
Assay: ATG_M_06_CIS: Attagene CIS-FACTORIAL HepG2 Assay for M06 Transcription Factor (Internal Marker) (AID 2282950)
Conditions: HepG2 Attagene CIS-FACTORIAL M06 internal marker reporter; actives raise or lower the signal
Method: ATG_CIS is a cell-based, multiplexed-readout assay that uses HepG2, a human liver cell line, with measurements taken at 24 hours after chemical dosing in a 24-well plate.ATG_M_06_CIS is one of 52 assay component(s) measured or calculated from the ATG_CIS assay. It is designed to make measurements of mRNA induction, a form of inducible reporter, as detected with fluorescence intensity signals by Reverse transcription polymerase chain reaction (RT-PCR) and Capillary electrophoresis technology.Data from the assay component ATG_M_06_CIS was analyzed into 1 assay endpoint. This assay endpoint, ATG_M_06_CIS, was analyzed with bidirectional fitting relative to DMSO as the negative control and baseline of activity. Using a type of inducible reporter, measures of mRNA for gain or loss-of-signal activity can be used to understand the background control at the transcription factor-level as they relate to the gene . Furthermore, this assay endpoint can be referred to as a secondary readout, because this assay has produced multiple assay endpoints where this one serves a background control function. To generalize the intended target to other relatable targets, this assay endpoint is annotated to the background measurement intended target family, where the subfamily is internal marker.
Human liver HepG2 cells are transiently transfected with multiple reporter transcription units (MRTUs) in 6-well plates using FuGene 6 reagent (Roche; 3 ml FuGene/1 mg DNA). The MRTU constructs are regulated by a cis-regulating element (promoter). […] A major difference between the CIS and TRANS system is that in CIS activities of endogenous TFs are measured, whereas the TRANS assay evaluates changes in activities of exogenous, chimeric NR-Gal4 proteins. […] At the end of 24 hour incubation, total RNA was isolated using TriZol reagent (Invitrogen). The isolated RNA is then reverse-transcribed using oligo(dT) primer and Mo-MLV reverse transcriptase (Invitrogen) with DNAse I (Ambion) treatment for 30 min. The one-tenth of the produced cDNA was amplified by PCR using Taq DNA polymerase (Invitrogen) and two reporter sequence-specific primers. The PCR products were fluorescently labeled by primer extension with 6-arboxyfluorescein (6-FAM) 5'-labeled reporter sequence-specific primer (2 min at 95 C, 20 s at 68 C and 10 min at 72 C) and these products were digested with 5U of HpaI (New England Biolabs) for 2h at 37 C. The fragments were purified using Qiaquick PCR columns (Qiagen), analyzed on an ABI 3130xL genetic analyzer (Applied Biosystems) with peak positions identified by using a set of X-rhodamine (ROX)-labeled MapMarker1000 molecular weight standards (BioVentures). The raw capillary electrophoresis data was processed using Attagraph software (Attagene).
With `Clc1ccccc1-c1nnc(-c2ccccc2Cl)nn1` the outcome was “inactive”.
With `O=[N+]([O-])c1c(Cl)c(Cl)c(Cl)c(Cl)c1Cl` the outcome was “inactive”.
For `Oc1cc(Cl)ccc1Oc1ccc(Cl)cc1Cl`, the outcome was “inactive”.
For `CC1(C)C(C=C(Cl)Cl)C1C(=O)OC(C#N)c1ccc(F)c(Oc2ccccc2)c1` (stereo not given), the outcome was “inactive”.
With `OCCOc1ccccc1` the outcome was “inactive”.
With `C#CCN1C(=O)COc2cc(F)c(N3C(=O)C4=C(CCCC4)C3=O)cc21` the outcome was “inactive”.
With `CC[C@H](C)[C@H]1O[C@]2(C=C[C@@H]1C)C[C@@H]1C[C@@H](C/C=C(\C)[C@@H](O[C@H]3C[C@H](OC)[C@@H](O[C@H]4C[C@H](OC)[C@@H](O)[C@H](C)O4)[C@H](C)O3)[C@@H](C)/C=C/C=C3\CO[C@@H]4[C@H](O)C(C)=C[C@@H](C(=O)O1)[C@]34O)O2` (tested in a mixture with another compound) the outcome was “inactive”.
In the case of `C[C@H]1[C@H](c2ccc(Cl)cc2)SC(=O)N1C(=O)NC1CCCCC1`, the outcome is reported as “inactive”.
With `CCC(C)Nc1c([N+](=O)[O-])cc(C(C)(C)C)cc1[N+](=O)[O-]` (stereo not given) the outcome was “inactive”.
In the case of `COP(=S)(OC)Oc1ccc(SC)c(C)c1`, the outcome is reported as “inactive”.
In the case of `CNC(=O)/C=C(\C)OP(=O)(OC)OC`, the outcome is reported as “inactive”.
In the case of `CC(C)(C)C(O)/C(=C\c1ccc(Cl)cc1Cl)n1cncn1` (stereo not given), the outcome is reported as “inactive”.
In the case of `CCC(C)(C)C(=O)OC1=C(c2ccc(Cl)cc2Cl)C(=O)OC12CCCCC2`, the outcome is reported as “inactive”.
For `O=C(O)CCCOc1ccc(Cl)cc1Cl`, the outcome was “inactive”.
For `O=C(Nc1ccccc1)Nc1cnns1`, the outcome was “inactive”.
With `CN1CSC(=S)N(C)C1` the outcome was “inactive”.
In the case of `Cc1[nH]c(=O)n(C(C)(C)C)c(=O)c1Cl`, the outcome is reported as “inactive”.
For `O=C(O)COc1ccc(Cl)cc1Cl`, the outcome was “inactive”.
With `COc1nn(CSP(=S)(OC)OC)c(=O)s1` the outcome was “inactive”.
For `CC(C)(C)C(O)C(Oc1ccc(Cl)cc1)n1cncn1` (stereo not given), the outcome was “inactive”.
With `CNC(=O)CSP(=S)(OC)OC` the outcome was “inactive”.
For `CCOc1nc(NC)nc(NC(=O)NS(=O)(=O)c2ccccc2C(=O)OC)n1`, the outcome was “inactive”.
With `COP(=S)(OC)Oc1ccc([N+](=O)[O-])cc1` the outcome was “inactive”.
In the case of `COC(=O)c1ccccc1CS(=O)(=O)NC(=O)Nc1nc(OC)cc(OC)n1`, the outcome is reported as “inactive”.
In the case of `CC(C)N(C(=O)COc1nnc(C(F)(F)F)s1)c1ccc(F)cc1`, the outcome is reported as “inactive”.
In the case of `COP(=O)(OC)OC=C(Cl)Cl`, the outcome is reported as “inactive”.
With `O=C(O)C(F)(F)C(F)(F)C(F)(F)C(F)(F)C(F)(F)C(F)(F)C(F)(F)F` the outcome was “inactive”.
For `COC(=O)c1ccccc1S(=O)(=O)NC(=O)Nc1nc(C)nc(OC)n1`, the outcome was “inactive”.
With `CCCN(CCOc1c(Cl)cc(Cl)cc1Cl)C(=O)n1ccnc1` the outcome was “inactive”.
With `CCOC1Oc2ccc(OS(C)(=O)=O)cc2C1(C)C` (stereo not given) the outcome was “inactive”.
With `O=S(=O)(O)C(F)(F)C(F)(F)C(F)(F)C(F)(F)C(F)(F)C(F)(F)C(F)(F)C(F)(F)F` the outcome was “inactive”.
For `ClC1C(Cl)C(Cl)C(Cl)C(Cl)C1Cl` (stereo not given), the outcome was “inactive”.
For `CC1(c2ccc(Oc3ccccc3)cc2)OC(=O)N(Nc2ccccc2)C1=O` (stereo not given), the outcome was “inactive”.
In the case of `CCS(=O)(=O)c1cccnc1S(=O)(=O)NC(=O)Nc1nc(OC)cc(OC)n1`, the outcome is reported as “inactive”.
For `O=[N+]([O-])/N=C1\NCCN1Cc1ccc(Cl)nc1`, the outcome was “inactive”.
In the case of `COC(=O)c1ccccc1S(=O)(=O)NC(=O)N(C)c1nc(C)nc(OC)n1`, the outcome is reported as “inactive”.
With `CC(C)OC(=O)Nc1cccc(Cl)c1` the outcome was “inactive”.
With `CNC(=O)Oc1ccccc1OC(C)C` the outcome was “inactive”.
For `N#CN`, the outcome was “inactive”.
For `[2H]C1([2H])[n+]2ccccc2-c2cccc[n+]2C1([2H])[2H]`, the outcome was “inactive”.

Source: PubChem BioAssay (EPA / NIEHS)
